For eight sequences, binding signal results are on record in publication PMC7862700, “An all-to-all approach to the identification of sequence-specific readers for epigenetic DNA modifications on cytosine”.

Holding throughout (assay): DAPPL (digital affinity profiling via proximity ligation, sequencing); 10 mM Tris-HCl pH 7.5, 50 mM NaCl, 1 mM DTT, 4% glycerol, room temperature, 30 min; GST-TFs on glutathione beads, 16-mer random dsDNA library, 0.1% formaldehyde crosslink after washing; high values mean tight binding
Holding throughout (settings): protein: recombinant; tags: N-terminal GST; dsDNA, one strand shown

The target in assay [1] is T1, FLI1 (Homo sapiens, UniProt Q01543 1-452).
T1 sequence: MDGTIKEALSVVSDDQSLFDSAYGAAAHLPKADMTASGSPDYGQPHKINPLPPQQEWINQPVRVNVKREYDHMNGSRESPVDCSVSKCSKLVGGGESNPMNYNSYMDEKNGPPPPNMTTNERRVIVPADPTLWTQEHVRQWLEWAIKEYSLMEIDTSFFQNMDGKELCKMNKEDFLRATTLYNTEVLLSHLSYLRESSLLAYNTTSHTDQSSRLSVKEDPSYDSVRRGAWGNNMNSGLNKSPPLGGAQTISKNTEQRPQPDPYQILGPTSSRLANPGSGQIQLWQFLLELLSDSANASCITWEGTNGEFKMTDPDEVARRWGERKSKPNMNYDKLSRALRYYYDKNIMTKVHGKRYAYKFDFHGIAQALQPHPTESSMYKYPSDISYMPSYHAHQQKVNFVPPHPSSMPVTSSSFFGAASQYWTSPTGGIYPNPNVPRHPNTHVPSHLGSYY
Summed up: (§1)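 Pools were built from human transcription factors expressed in yeast as GST fusions, captured on glutathione beads and DNA-barcoded, along with a tag-only sample. Incubation with 200 nmole of a 16-mer random double-stranded DNA library lasted 30 min at room temperature in Tris/NaCl/DTT/glycerol buffer, and was followed by washing, 0.1% formaldehyde crosslinking, proximity ligation, PCR amplification and Illumina NextSeq500 sequencing. Binding signal is the quotient of each hexamer's read frequency for a factor and its frequency for the tag-only sample.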

Assay [2] addresses T2, ELK1 (Homo sapiens, UniProt P19419 1-428).
T2 sequence: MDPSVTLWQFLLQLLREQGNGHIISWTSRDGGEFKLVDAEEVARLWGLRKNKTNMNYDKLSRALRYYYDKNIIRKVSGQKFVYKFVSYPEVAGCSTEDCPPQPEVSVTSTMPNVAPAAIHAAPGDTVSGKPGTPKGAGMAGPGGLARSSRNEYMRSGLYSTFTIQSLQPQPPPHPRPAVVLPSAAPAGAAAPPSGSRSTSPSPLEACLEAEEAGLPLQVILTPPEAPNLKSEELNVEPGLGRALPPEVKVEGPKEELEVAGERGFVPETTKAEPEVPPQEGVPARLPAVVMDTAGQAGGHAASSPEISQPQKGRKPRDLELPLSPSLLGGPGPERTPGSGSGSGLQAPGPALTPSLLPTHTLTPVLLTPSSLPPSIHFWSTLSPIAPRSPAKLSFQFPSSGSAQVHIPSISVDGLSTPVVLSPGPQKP
Summed up:
as §1

Assay [3] has as its target T3, GABPA (Homo sapiens, UniProt Q06546 1-454).
T3 sequence: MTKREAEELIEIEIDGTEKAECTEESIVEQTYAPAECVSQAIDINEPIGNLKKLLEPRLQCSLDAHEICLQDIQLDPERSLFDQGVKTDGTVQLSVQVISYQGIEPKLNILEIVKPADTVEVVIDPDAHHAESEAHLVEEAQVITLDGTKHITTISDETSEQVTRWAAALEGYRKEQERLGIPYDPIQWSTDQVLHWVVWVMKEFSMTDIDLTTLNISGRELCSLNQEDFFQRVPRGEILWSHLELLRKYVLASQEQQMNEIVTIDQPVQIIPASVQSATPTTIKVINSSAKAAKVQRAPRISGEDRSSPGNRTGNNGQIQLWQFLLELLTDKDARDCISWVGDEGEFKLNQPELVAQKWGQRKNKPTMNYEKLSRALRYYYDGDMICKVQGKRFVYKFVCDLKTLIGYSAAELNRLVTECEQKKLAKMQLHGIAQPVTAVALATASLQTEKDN
Summed up:
as §1

Assay [4] addresses T4, ERG (Homo sapiens, UniProt P11308 1-479).
T4 sequence: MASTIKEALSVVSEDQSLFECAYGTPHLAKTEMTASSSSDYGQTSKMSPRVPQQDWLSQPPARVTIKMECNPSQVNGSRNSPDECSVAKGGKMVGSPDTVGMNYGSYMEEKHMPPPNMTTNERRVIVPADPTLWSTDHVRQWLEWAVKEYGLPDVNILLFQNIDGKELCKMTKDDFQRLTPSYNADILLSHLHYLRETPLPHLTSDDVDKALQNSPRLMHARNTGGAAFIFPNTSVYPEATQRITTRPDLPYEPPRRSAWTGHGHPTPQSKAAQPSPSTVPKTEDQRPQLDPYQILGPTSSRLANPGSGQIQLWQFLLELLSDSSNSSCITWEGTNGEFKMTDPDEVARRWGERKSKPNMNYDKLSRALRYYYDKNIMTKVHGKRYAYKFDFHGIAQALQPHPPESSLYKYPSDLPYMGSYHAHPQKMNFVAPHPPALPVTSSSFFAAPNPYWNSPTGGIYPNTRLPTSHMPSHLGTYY
Summed up: as §1

In assay [5] the target is ELF1 (Homo sapiens, UniProt P32519 1-619). Summed up:
as §1

In assay [6] the target is T5, EHF (Homo sapiens, UniProt Q9NZC4 1-300).
T5 sequence: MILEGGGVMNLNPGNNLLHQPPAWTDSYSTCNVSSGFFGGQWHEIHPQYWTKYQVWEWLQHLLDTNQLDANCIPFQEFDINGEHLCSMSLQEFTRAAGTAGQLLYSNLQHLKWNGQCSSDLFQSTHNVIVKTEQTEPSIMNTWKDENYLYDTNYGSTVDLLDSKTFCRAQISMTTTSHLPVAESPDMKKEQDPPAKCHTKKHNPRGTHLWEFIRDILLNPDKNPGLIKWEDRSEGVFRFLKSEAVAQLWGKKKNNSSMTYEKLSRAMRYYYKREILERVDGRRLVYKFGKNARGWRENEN
Summed up:
as §1

Assay [7] addresses SPI1 (Homo sapiens, UniProt P17947 1-270). Summed up: as §1
The target of assay [8] is SPIB (Homo sapiens, UniProt Q01892 1-262). Summed up:
as §1

Assay [9] has as its target T6, ELK3 (Homo sapiens, UniProt P41970 1-407).
T6 sequence: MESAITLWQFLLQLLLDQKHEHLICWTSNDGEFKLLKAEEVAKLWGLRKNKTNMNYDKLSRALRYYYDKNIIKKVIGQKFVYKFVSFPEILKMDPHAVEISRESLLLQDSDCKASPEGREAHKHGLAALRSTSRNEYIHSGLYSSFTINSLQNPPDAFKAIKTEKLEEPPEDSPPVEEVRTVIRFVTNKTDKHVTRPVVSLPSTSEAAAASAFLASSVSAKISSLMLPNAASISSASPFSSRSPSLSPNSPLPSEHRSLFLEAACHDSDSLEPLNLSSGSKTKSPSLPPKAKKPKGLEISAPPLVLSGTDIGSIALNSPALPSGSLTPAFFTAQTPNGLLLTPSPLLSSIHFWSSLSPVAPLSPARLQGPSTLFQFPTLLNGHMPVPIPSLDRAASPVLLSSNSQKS
Summed up: as §1

For assay [10], the target named is SPI1 (Homo sapiens, UniProt P17947 1-270). Summed up: as §1
The source holds these as a separate data set.

Chain of ELF1 (P32519 whole entry): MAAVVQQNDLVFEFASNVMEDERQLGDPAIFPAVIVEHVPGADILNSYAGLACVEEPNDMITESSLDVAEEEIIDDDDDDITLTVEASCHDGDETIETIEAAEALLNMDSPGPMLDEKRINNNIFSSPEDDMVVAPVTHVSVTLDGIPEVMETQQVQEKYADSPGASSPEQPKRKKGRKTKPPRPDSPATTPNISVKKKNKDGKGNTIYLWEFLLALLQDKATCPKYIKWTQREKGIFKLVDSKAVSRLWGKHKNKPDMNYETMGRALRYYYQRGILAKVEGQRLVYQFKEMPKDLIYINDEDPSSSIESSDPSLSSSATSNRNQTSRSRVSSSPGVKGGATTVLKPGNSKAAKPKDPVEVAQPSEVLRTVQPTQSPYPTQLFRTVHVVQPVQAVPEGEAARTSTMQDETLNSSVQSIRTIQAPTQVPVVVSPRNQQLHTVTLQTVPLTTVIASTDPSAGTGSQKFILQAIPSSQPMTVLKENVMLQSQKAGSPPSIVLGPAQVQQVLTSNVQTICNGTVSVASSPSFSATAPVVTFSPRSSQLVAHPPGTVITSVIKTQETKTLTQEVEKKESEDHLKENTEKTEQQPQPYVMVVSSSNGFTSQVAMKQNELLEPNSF
Chain of SPIB (Q01892 whole entry): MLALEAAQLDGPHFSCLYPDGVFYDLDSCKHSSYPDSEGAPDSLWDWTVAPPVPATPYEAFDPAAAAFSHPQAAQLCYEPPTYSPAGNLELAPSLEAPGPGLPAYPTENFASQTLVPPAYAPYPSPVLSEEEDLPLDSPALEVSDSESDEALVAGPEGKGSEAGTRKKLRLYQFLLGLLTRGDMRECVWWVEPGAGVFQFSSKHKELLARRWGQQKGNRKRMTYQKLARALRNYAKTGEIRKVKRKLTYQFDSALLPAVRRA

Consider CTGCTG, for which the binding signal in [1] was 1.15 fold enrichment (6-mer frequency, TF over GST control); in assay [2] it was 1.26 fold enrichment (6-mer frequency, TF over GST control); in [3], 1.27 fold enrichment (6-mer frequency, TF over GST control); in assay [4], 1.11 fold enrichment (6-mer frequency, TF over GST control); in [5], 1.4 fold enrichment (6-mer frequency, TF over GST control); in assay [6], 1.39 fold enrichment (6-mer frequency, TF over GST control). For the same sequence, the binding signal in [7] was 1.24 fold enrichment (6-mer frequency, TF over GST control); in assay [8], 1.04 fold enrichment (6-mer frequency, TF over GST control); in assay [9], 1.3 fold enrichment (6-mer frequency, TF over GST control).
In the case of AACGAT, the binding signal in assay [1] was 1.28 fold enrichment (6-mer frequency, TF over GST control); in assay [2] it was 1.16 fold enrichment (6-mer frequency, TF over GST control); in assay [3] it was 1.13 fold enrichment (6-mer frequency, TF over GST control); in [4], 1.21 fold enrichment (6-mer frequency, TF over GST control); in assay [5], 1.24 fold enrichment (6-mer frequency, TF over GST control); in [6], 1.17 fold enrichment (6-mer frequency, TF over GST control). Moreover, the binding signal in assay [7] was 1.17 fold enrichment (6-mer frequency, TF over GST control); in assay [8] it was 1.21 fold enrichment (6-mer frequency, TF over GST control); in assay [9], 1.24 fold enrichment (6-mer frequency, TF over GST control).
On to CCGTTC, for which the binding signal in [1] was 1.32 fold enrichment (6-mer frequency, TF over GST control); in [2] it was 1.38 fold enrichment (6-mer frequency, TF over GST control); in [3], 1.39 fold enrichment (6-mer frequency, TF over GST control); in assay [4], 1.38 fold enrichment (6-mer frequency, TF over GST control); in assay [5] it was 1.46 fold enrichment (6-mer frequency, TF over GST control); in [6], 1.5 fold enrichment (6-mer frequency, TF over GST control). The binding signal in assay [7] is 1.39 fold enrichment (6-mer frequency, TF over GST control); in assay [8] it was 1.47 fold enrichment (6-mer frequency, TF over GST control); in [9], 1.4 fold enrichment (6-mer frequency, TF over GST control).
With TACATG, the binding signal is 1.24 fold enrichment (6-mer frequency, TF over GST control) in assay [1]; 1.09 fold enrichment (6-mer frequency, TF over GST control) in assay [2]; 1.14 fold enrichment (6-mer frequency, TF over GST control) in [3]; 1.2 fold enrichment (6-mer frequency, TF over GST control) in [4]; 1.27 fold enrichment (6-mer frequency, TF over GST control) in assay [5]; 1.18 fold enrichment (6-mer frequency, TF over GST control) in assay [6]. The binding signal in [7] is 1.26 fold enrichment (6-mer frequency, TF over GST control); in assay [8], 1.16 fold enrichment (6-mer frequency, TF over GST control); in assay [9], 1.3 fold enrichment (6-mer frequency, TF over GST control).
Take TCGCTC: the binding signal in assay [1] is 1.25 fold enrichment (6-mer frequency, TF over GST control); in assay [2], 1.27 fold enrichment (6-mer frequency, TF over GST control); in assay [3] it was 1.35 fold enrichment (6-mer frequency, TF over GST control); in [4], 1.26 fold enrichment (6-mer frequency, TF over GST control); in [5], 1.29 fold enrichment (6-mer frequency, TF over GST control); in [6] it was 1.19 fold enrichment (6-mer frequency, TF over GST control). Moreover, the binding signal in [7] is 1.29 fold enrichment (6-mer frequency, TF over GST control); in assay [8], 1.27 fold enrichment (6-mer frequency, TF over GST control); in assay [9], 1.37 fold enrichment (6-mer frequency, TF over GST control).
Regarding TTCCGG, the binding signal in assay [1] is 5.8 fold enrichment (6-mer frequency, TF over GST control); in assay [2], 5.94 fold enrichment (6-mer frequency, TF over GST control); in assay [3], 5.16 fold enrichment (6-mer frequency, TF over GST control); in [4], 7.1 fold enrichment (6-mer frequency, TF over GST control); in assay [5] it was 5.41 fold enrichment (6-mer frequency, TF over GST control); in [6], 5.96 fold enrichment (6-mer frequency, TF over GST control). The binding signal is 5.73 fold enrichment (6-mer frequency, TF over GST control) in assay [10]; 5.9 fold enrichment (6-mer frequency, TF over GST control) in assay [8]; 6.93 fold enrichment (6-mer frequency, TF over GST control) in [9].
Consider TTATTT, for which the binding signal in assay [1] is 1.4 fold enrichment (6-mer frequency, TF over GST control); in assay [2], 1.42 fold enrichment (6-mer frequency, TF over GST control); in assay [3] it was 1.33 fold enrichment (6-mer frequency, TF over GST control); in [4] it was 1.44 fold enrichment (6-mer frequency, TF over GST control); in assay [5], 1.3 fold enrichment (6-mer frequency, TF over GST control); in assay [6] it was 1.35 fold enrichment (6-mer frequency, TF over GST control). Also, the binding signal in assay [7] was 1.44 fold enrichment (6-mer frequency, TF over GST control); in assay [8], 1.37 fold enrichment (6-mer frequency, TF over GST control); in assay [9], 1.33 fold enrichment (6-mer frequency, TF over GST control).
In the case of GCTCCG, the binding signal in assay [1] is 1.37 fold enrichment (6-mer frequency, TF over GST control); in assay [2] it was 1.4 fold enrichment (6-mer frequency, TF over GST control); in [3], 1.35 fold enrichment (6-mer frequency, TF over GST control); in [4] it was 1.36 fold enrichment (6-mer frequency, TF over GST control); in [5] it was 1.32 fold enrichment (6-mer frequency, TF over GST control); in [6] it was 1.45 fold enrichment (6-mer frequency, TF over GST control). The binding signal in assay [7] was 1.25 fold enrichment (6-mer frequency, TF over GST control); in assay [8], 1.19 fold enrichment (6-mer frequency, TF over GST control); in assay [9], 1.44 fold enrichment (6-mer frequency, TF over GST control).
